Assay results as given in PubChem BioAssay (Tox21).
Records with an inconclusive call do not appear. Calls of active or inactive are those of the source. Unless noted, the call rests on the fitted dose curve; in most records, active means well fitted curve in the direction sought with a large enough effect in the repeat runs; inconclusive means weak or mixed curves; inactive means no such curve, though single readings can be large; an effect the other way counts as inactive or inconclusive.

Legend:
[1] = qHTS assay to identify small molecule antagonists of the estrogen receptor alpha (ER-alpha) signaling pathway using the BG1 cell line in the presence of 0.1 nM 17-beta-estradiol - cell viability counter screen (AID 1259241); further: nearly all actives have a fitted effect of over 40% in size
Method in brief: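 CellTiter-Fluor read (30 min, 37C) on ER-alpha/ERE-luc VM7Luc4E2 cells; 22 hr compound treatment; agonist 0.1 nM E2 final; same-well multiplex.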

[2] = qHTS assay to identify small molecule antagonists of the androgen receptor (AR) signaling pathway using the MDA cell line in the presence of 0.5 nM R1881 - cell viability counter screen (AID 1259242); further: nearly all actives have a fitted effect of over 45% in size
Method in brief: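 MDA-kb2 cells (human breast carcinoma, stably carrying MMTV-luciferase reporter) were exposed to compounds with 0.5 nM R1881 (final) for 16 hr at 37C, 0% CO2; viability then read as live-cell protease fluorescence (CellTiter-Fluor, 30 min) in the same wells.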

[3] = target: Androgen receptor (Homo sapiens) (UniProt P10275); test: qHTS assay to identify small molecule antagonists of the androgen receptor (AR) signaling pathway using the MDA cell line in the presence of 0.5 nM R1881 (AID 1259243); further: nearly all actives have a fitted effect of over 50% in size
Method in brief: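 MDA-kb2 human breast carcinoma cells carrying an MMTV-luciferase reporter (AR- and GR-responsive) were plated, rested 5 hr at 37C, dosed with compounds, then stimulated with 0.5 nM R1881 (final) for 16 hr; luminescence was read after ONE-Glo.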

[4] = target: Estrogen receptor (Homo sapiens) (UniProt P03372); test: qHTS assay to identify small molecule antagonists of the estrogen receptor alpha (ER-alpha) signaling pathway using the BG1 cell line in the presence of 0.1 nM 17-beta-estradiol (AID 1259244); further: nearly all actives have a fitted effect of over 50% in size
Method in brief: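 VM7Luc4E2 cells (endogenous full-length ER-alpha, stable 4xERE-luciferase) were grown 5 days in phenol red-free medium with charcoal-stripped FBS, then exposed 22 h at 37C to compounds plus 0.1 nM (final) 17beta-estradiol; ONE-Glo luminescence read-out.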

[5] = qHTS assay to identify small molecule phospholipidosis (PLD) inducers (AID 1259344; active means well fitted curve in the direction sought with a large enough effect; an effect the other way counts as inactive or inconclusive)
Method in brief: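 HepG2 cells on collagen I, attached 4 h at 37 C, were co-treated with compound and LipidTOX Red dye for 24 h at 37 C, then fixed with paraformaldehyde plus Hoechst 33342 and imaged by high-content microscopy for phospholipid accumulation.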

[6] = qHTS assay to identify small molecule HDAC inhibitors (AID 1259364); further: top concentration of the series differs between compounds; nearly all actives have a fitted effect of over 45% in size
Method in brief: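 Wild-type HCT-116 cells were plated overnight, exposed to compounds for 2 h at 37 °C, then given HDAC-Glo class I/II luminogenic reagent for 30 min at room temperature before luminescence was read.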

[7] = qHTS assay to identify small molecule HDAC inhibitors - cell viability counter screen (AID 1259365); further: series mostly up to about 92 µM; nearly all actives have a fitted effect of over 50% in size
Method in brief: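 To flag cytotoxic hits, 1,500 wild-type HCT-116 cells per well, plated the day before, receive test compounds for 2hr at 37 C before CellTiter-Glo reagent and a luminescence read.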

[8] = qHTS assay to identify small molecule agonists of the sonic hedgehog signaling (Shh) pathway - cell viability counter screen (AID 1259366); further: nearly all actives have a fitted effect of over 50% in size
Method in brief: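 Fluorescence from CellTiter-Fluor reports live cells in this counter screen. NIH/3T3-derived Gli1-Luc reporter cells receive test compounds for 24hr at 37C; reagent goes in at 23hr.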

[9] = qHTS assay to identify small molecule antagonists of the sonic hedgehog signaling (Shh) pathway - cell viability counter screen (AID 1259367); further: nearly all actives have a fitted effect of over 55% in size
Method in brief: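 NIH/3T3-derived Gli1-Luc reporter cells (2,000 per well) rested 4 hr at 37 C, then received DMSO compounds plus conditioned medium. After 23 hr of treatment, CellTiter-Fluor was added for 1 hr at 37C and fluorescence read.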

[10] = qHTS assay to identify small molecule agonists of the sonic hedgehog signaling (Shh) pathway (AID 1259368; calls by dose curve; further: series mostly up to about 92 µM; nearly all actives have a fitted effect of over 15% in size)
Method in brief: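 NIH/3T3-derived 3T3Gli1-Luc cells carrying a stably integrated Gli1 response element–firefly luciferase reporter were plated, left 4 hr at 37 C, then given compounds in DMSO for 24 hr. Luminescence was read 30 min after adding luciferase reagent.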

[11] = qHTS assay to identify small molecule agonists of the androgen receptor (AR) signaling pathway in the presence of an antagonist - cell viability counter screen (AID 1259379); further: series mostly up to about 92 µM; nearly all actives have a fitted effect of over 25% in size
Method in brief: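 MDA-kb2 human breast carcinoma cells (stable MMTV-luciferase, AR/GR responsive) were seeded 3,000 cells/well, pre-incubated 5 hr at 37C without CO2, then given 3.0uM nilutamide and compounds at 15 concentrations for 16 hr. Viability was read by CellTiter-Fluor fluorescence.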

[12] = qHTS assay to identify small molecule agonists of the estrogen receptor beta (ER-beta) signaling pathway - cell viability counter screen (AID 1259380); further: nearly all actives have a fitted effect of over 30% in size
Method in brief: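 ER-beta-UAS-bla HEK293T cells in medium with 2% charcoal-stripped FBS were preincubated 6 hr at 37C, dosed with compound in DMSO for 16 hr, then after the bla read, CellTiter-Glo was added for 30 min at room temperature; luminescence recorded.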

[13] = qHTS assay to identify small molecule antagonists of the estrogen receptor beta (ER-beta) signaling pathway - cell viability counter screen (AID 1259382); further: series mostly up to about 92 µM; nearly all actives have a fitted effect of over 55% in size
Method in brief: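 ER-beta-UAS-bla HEK293T cells (2,000/well, 2% charcoal-stripped FBS) were pre-incubated 6 hr at 37C, then given compound plus 1nM final 17-beta-estradiol for 16 hr. Viability was read in the same wells by CellTiter-Glo luminescence after 30 min at room temperature.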

[14] = target: Estrogen receptor (Homo sapiens) (UniProt P03372); test: qHTS assay to identify small molecule agonists of the estrogen receptor alpha (ER-alpha) signaling pathway in the presence of an antagonist (AID 1259383; calls by dose curve; further: top concentration of the series differs between compounds; nearly all actives have a fitted effect of over 15% in size)
Method in brief: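 VM7Luc4E2 cells (endogenous full-length ER-alpha, 4×ERE-luciferase) were precultured 5 days in phenol red-free medium with 10% charcoal-stripped FBS, given 10.0nM ICI-182,780 (final), then treated with compounds at 15 concentrations for 22hr at 37C; luminescence read with ONE-Glo.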

[15] = qHTS assay to identify small molecule agonists or antagonists of the thyroid stimulating hormone receptor (TSHR) signaling pathway - wild type cell line counter screen (AID 1259384; calls by dose curve)
Method in brief: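 Wild-type HEK293 cells were plated 18 h at 37 C/5% CO2, pin-dosed with compound plus Ro20-1724 medium, held 30 min at room temperature, then given cAMP-d2 and anti-cAMP-cryptate; fluorescence was read after 1 h. Fifteen concentrations, triplicate.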

[16] = target: Thyrotropin receptor (Homo sapiens) (UniProt P16473); test: qHTS assay to identify small molecule antagonists of the thyroid stimulating hormone receptor (TSHR) signaling pathway (AID 1259385; calls by dose curve; further: nearly all actives have a fitted effect of over 20% in size)
Method in brief: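 TSHR-HEK293 cells were plated and held 18 h at 37C/5% CO2, then given compound plus Ro20-1724 and stimulated with TSH at 1.5 ng/mL final. After 30 min at room temperature, cAMP was detected with cAMP-d2/anti-cAMP-cryptate (1 h) by fluorescence.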

[17] = qHTS assay to identify small molecule agonists of the estrogen receptor alpha (ER-alpha) signaling pathway in the presence of an antagonist - cell viability counter screen (AID 1259386); further: series mostly up to about 92 µM; nearly all actives have a fitted effect of over 30% in size
Method in brief: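 VM7Luc4E2 cells (endogenous full-length ER-alpha, 4×ERE-luciferase) were held 5 days in phenol red-free medium with 10% charcoal-stripped FBS, plated, then given 10.0nM ICI-182,780 and compounds at 15 concentrations for 22hr at 37C; viability read by CellTiter-Fluor fluorescence.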

[18] = qHTS assay to identify small molecule antagonists of the sonic hedgehog signaling (Shh) pathway (AID 1259369; calls by dose curve; further: nearly all actives have a fitted effect of over 45% in size)
Method in brief: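 NIH/3T3-derived 3T3Gli1-Luc cells with stably integrated Gli1-Luc reporter were preincubated 4hr at 37 C, then given compounds in DMSO plus Shh conditioned medium and incubated 24hr. Firefly luciferase luminescence read after 30min reagent at room temperature.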

[19] = target: Estrogen receptor beta (Homo sapiens) (UniProt Q92731); test: qHTS assay to identify small molecule agonists of the estrogen receptor beta (ER-beta) signaling pathway (AID 1259377; active means well fitted activation curve with a large enough effect in the signal ratio in the repeat runs, not every such curve was filed as active; the % refers to the signal ratio)
Method in brief: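 Screening used GripTite ER-beta-UAS-bla cells held in 2% charcoal-stripped FBS medium. After overnight (16 hr) compound incubation at 37C, beta-lactamase activity was detected with a FRET substrate by fluorescence.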

[20] = target: Estrogen receptor beta (Homo sapiens) (UniProt Q92731); test: qHTS assay to identify small molecule antagonists of the estrogen receptor beta (ER-beta) signaling pathway (AID 1259378; active means well fitted inhibition curve with a large enough effect in the signal ratio in the repeat runs, not every such curve was filed as active; the % refers to the signal ratio)
Method in brief: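 ER-beta-UAS-bla HEK293T (GripTite) cells in 2% charcoal-stripped FBS medium were preincubated 6 hr at 37C, dosed with compound, then stimulated with 1 nM E2 (final) for 16 hr; beta-lactamase reporter read by B/G FRET fluorescence after 2 hr substrate loading.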
On the % scale 0 is the no-effect control and ±100 the full control effect.

Chain of Thyrotropin receptor (Homo sapiens) (P16473 whole entry, looked up): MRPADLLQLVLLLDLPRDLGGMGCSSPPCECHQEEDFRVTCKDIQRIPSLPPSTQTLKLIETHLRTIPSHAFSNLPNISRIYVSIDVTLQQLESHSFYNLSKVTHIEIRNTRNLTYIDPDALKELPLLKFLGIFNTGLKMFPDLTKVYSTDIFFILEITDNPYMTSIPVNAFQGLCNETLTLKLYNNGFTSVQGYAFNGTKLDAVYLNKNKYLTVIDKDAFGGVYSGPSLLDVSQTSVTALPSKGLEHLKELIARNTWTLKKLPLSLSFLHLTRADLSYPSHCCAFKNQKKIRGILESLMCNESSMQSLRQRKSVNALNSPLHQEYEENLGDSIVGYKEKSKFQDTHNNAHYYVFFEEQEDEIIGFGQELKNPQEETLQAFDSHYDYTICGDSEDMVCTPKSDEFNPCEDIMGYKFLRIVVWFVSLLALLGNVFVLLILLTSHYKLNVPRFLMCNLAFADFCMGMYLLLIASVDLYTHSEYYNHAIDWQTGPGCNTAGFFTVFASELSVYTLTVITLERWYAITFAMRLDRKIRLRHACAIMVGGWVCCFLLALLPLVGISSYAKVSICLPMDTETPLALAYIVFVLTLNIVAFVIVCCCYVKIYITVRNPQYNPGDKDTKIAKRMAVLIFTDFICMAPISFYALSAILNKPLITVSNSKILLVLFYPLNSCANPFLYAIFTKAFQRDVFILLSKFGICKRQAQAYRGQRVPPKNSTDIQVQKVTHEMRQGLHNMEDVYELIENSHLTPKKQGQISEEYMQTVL
Chain of Estrogen receptor (Homo sapiens) (P03372 whole entry, looked up): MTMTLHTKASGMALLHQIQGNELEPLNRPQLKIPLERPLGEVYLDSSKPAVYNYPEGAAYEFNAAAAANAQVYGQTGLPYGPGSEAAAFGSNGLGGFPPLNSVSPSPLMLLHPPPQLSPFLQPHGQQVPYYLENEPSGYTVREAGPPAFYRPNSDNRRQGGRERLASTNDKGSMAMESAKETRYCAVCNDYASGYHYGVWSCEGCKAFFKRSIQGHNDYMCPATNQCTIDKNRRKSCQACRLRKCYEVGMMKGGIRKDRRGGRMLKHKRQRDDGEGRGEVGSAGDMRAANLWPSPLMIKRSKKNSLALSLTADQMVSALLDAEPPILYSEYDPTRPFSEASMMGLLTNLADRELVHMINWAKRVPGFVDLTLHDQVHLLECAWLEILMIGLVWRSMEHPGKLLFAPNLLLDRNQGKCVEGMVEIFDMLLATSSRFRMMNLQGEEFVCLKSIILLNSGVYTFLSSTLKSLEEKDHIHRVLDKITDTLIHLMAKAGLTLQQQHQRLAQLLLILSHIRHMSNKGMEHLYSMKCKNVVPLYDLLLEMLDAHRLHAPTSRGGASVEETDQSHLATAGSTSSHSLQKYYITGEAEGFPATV
Chain of Androgen receptor (Homo sapiens) (P10275 whole entry, looked up): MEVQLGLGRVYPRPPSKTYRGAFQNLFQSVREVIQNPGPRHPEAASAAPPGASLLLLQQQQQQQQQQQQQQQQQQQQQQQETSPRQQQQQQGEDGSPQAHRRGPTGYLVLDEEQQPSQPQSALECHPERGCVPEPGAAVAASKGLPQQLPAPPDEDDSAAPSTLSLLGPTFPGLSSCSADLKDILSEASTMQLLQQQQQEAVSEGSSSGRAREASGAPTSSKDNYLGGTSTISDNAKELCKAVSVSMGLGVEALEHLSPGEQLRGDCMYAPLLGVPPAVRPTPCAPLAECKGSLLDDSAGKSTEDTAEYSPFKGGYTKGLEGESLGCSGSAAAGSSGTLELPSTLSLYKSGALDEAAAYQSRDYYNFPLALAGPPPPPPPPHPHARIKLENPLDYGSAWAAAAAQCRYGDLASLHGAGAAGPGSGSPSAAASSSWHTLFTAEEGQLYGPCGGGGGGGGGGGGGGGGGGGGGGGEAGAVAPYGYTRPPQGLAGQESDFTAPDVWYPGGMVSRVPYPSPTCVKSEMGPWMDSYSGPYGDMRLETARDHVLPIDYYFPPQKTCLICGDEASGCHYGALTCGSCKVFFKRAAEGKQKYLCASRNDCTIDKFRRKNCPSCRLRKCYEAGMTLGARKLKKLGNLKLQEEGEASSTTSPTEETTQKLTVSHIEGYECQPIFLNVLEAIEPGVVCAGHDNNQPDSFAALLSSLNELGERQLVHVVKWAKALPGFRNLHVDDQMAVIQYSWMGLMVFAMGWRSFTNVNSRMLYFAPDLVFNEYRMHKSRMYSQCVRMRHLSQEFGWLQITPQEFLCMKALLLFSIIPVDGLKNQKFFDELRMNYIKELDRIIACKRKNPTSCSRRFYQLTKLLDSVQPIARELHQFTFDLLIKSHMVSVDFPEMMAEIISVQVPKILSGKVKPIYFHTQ
Chain of Estrogen receptor beta (Homo sapiens) (Q92731 whole entry, looked up): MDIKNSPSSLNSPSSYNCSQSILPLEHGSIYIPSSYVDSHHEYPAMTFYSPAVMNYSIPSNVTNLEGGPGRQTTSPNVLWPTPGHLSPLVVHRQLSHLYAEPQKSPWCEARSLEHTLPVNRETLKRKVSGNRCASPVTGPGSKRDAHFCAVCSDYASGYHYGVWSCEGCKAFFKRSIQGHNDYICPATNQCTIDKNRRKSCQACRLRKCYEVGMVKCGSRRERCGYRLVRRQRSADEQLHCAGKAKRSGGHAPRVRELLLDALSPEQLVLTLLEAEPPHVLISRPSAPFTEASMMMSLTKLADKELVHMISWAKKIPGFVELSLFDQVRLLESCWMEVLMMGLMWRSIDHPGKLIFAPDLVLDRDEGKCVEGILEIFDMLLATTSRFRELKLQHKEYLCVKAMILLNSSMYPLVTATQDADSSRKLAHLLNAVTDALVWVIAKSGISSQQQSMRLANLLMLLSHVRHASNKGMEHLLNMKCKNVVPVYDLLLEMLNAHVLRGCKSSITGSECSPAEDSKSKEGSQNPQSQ

NC(=O)COCCN1CCN(C(c2ccccc2)c2ccc(Cl)cc2)CC1 (configuration not stated)
inactive: outcome [1] | Potency [2] | Potency [3] | outcome [4] | PLD induction [5] -1.34% [at 1.53 µM] | Potency [6] | outcome [7] | Potency [8] | Potency [9] | outcome [10] | Potency [11] | Potency [12] | Potency [13] | Potency [14] | outcome [15] | Potency [16] | Potency [17]

Cc1cnc(NS(=O)(=O)c2ccc(N)cc2)nc1
inactive: outcome [1] | Potency [2] | Potency [3] | outcome [4] | Potency [6] | outcome [7] | Potency [8] | Potency [9] | outcome [10] | Potency [18] | outcome [19] | outcome [20] | Potency [11] | Potency [12] | Potency [13] | outcome [15] | Potency [16] | Potency [17]

O=C1CC2CC1C1CCCC21 (configuration not stated)
inactive: outcome [1] | Potency [2] | Potency [3] | outcome [4] | Potency [6] | outcome [7] | Potency [8] | Potency [9] | outcome [10] | Potency [18] | outcome [19] | outcome [20] | Potency [11] | Potency [12] | Potency [13] | Potency [14] | Potency [16] | Potency [17]

ClC(Cl)(Br)Br
inactive: outcome [1] | Potency [2] | Potency [3] | outcome [4] | Potency [6] | outcome [7] | Potency [8] | Potency [9] | outcome [10] | Potency [18] | outcome [19] | outcome [20] | Potency [11] | Potency [12] | Potency [13] | Potency [16] | Potency [17]

O=S(O)CO
inactive: outcome [1] | Potency [2] | Potency [3] | outcome [4] | outcome [7] | Potency [8] | Potency [9] | outcome [10] | outcome [20] | Potency [11] | Potency [12] | Potency [13] | Potency [14] | outcome [15] | Potency [16] | Potency [17]

CCN1CCC[C@H]1CNC(=O)c1cc(S(N)(=O)=O)ccc1OC
inactive: outcome [1] | Potency [2] | Potency [3] | Potency [5] | Potency [6] | outcome [7] | Potency [8] | Potency [9] | outcome [10] | Potency [18] | outcome [19] | outcome [20] | Potency [11] | Potency [12] | Potency [13] | outcome [15] | Potency [16] | Potency [17]

COc1c(N2C[C@@H]3CCCN[C@@H]3C2)c(F)cc2c(=O)c(C(=O)O)cn(C3CC3)c12
inactive: outcome [1] | Potency [2] | outcome [4] | Potency [5] | Potency [6] | outcome [7] | Potency [8] | Potency [9] | outcome [10] | Potency [18] | outcome [19] | Potency [11] | Potency [12] | Potency [13] | Potency [16] | Potency [17]

CN1CC(=O)NC1=N
inactive: outcome [1] | Potency [2] | Potency [3] | Potency [5] | Potency [6] | outcome [7] | Potency [8] | Potency [9] | outcome [10] | outcome [19] | outcome [20] | Potency [11] | Potency [12] | Potency [13] | outcome [15] | Potency [16] | Potency [17]
